Screening results as filed in PubChem BioAssay.
RE007 growth inh: qHTS Assay for Inhibitors of the HIV-1 protein Vpr; Potency, µM (titrated, usually from 92.2 µM), inactives show at the highest dose activity change, negative = less growth, hits mostly inhibitors; S. pombe RE007 Vpr strain, BacTiter-Glo ATP luminescence, 24 h; hit rate 0.21% among 360,000; active means well fitted falling curve with a large enough effect; inconclusive means small, poorly fitted or top-dose-only effect; inactive means no such curve, though single readings can be large or run the other way; further: nearly all actives have a fitted effect of over 50% in size
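Fission yeast RE007 carrying one integrated HIV-1 vpr copy, seeded at OD 0.01 in PMG+AL medium with 23 nL pinned compound. Grown 24 h at 30 degrees; viability read by BacTiter-Glo luminescence after 5 min.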
FMDV inh: High Throughput Screening for Foot and Mouth Disease Virus Antivirals | FMDV antiviral cell-based qHTS | Potency, µM (highest dose often 57.9 µM), inactives show at the highest dose activity change, negative = inhibition, most hits filed as inhibitors | hit rate 1.2% among 410,000 | AID 1159524, 2015; calls by dose curve; tested in HEK293T cells; further: read-out not given here; nearly all actives have a fitted effect of over 45% in size
TbPYK inhibitor: qHTS of Trypanosoma Brucei Inhibitors; TbPYK enzyme, Kinase-Glo Plus ATP luminescence, 45 min; hit rate 0.12% among 410,000; Potency, µM (titrated, usually from 76.8 µM), for the others: at the top dose activity, negative = inhibition, hits mostly inhibitors; pyruvate kinase (Trypanosoma brucei), Q57TT1; further: nearly all actives have a fitted effect of over 50% in size
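Quantitative HTS: titrated library compounds versus trypanosomal pyruvate kinase in TEA buffer (pH 7.2) containing KCl, MgCl2, BSA and Tween-20. Reactions were initiated with ADP, 130 uM final. Kinase-Glo Plus luminescence was read after 45 min at RT.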
Sm TGR inh: qHTS Assay for the Inhibitors of Schistosoma Mansoni Peroxiredoxins. Schistosoma mansoni thioredoxin glutathione reductase (TGR), Q962Y6. purified TGR, DTNB reduction, TNB absorbance 405 nm. Potency, µM (series often up to 114 µM), without a hit: top-dose activity change, negative = inhibition, hits mostly inhibitors. hit rate 3% among 360,000. AID 485364, 2010; further: nearly all actives have a fitted effect of over 60% in size
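Kinetic colorimetric format: TGR-catalysed, NADPH-driven DTNB reduction monitored via TNB absorbance. Enzyme dispensed at 20 nM; compound exposure 15 min at room temperature before reaction start.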
An asterisk follows results filed as active; ? = inconclusive; / = no result shown; [ ] = dose if it differs, or a comment. An excerpt weighted towards active compounds, which were near 3.7% of everything screened. Unless noted, the call rests on the fitted dose curve; in most records, active means well fitted curve in the direction sought with a large enough effect; inconclusive means small, poorly fitted or top-dose-only effect, or another doubt; inactive means no such curve, though single readings can be large; an effect the other way counts as inactive or inconclusive. On the % scale 0 is the no-effect control and ±100 the full control effect; potency means the concentration at half of the fitted maximal effect.

SMILES	RE007 growth inh	FMDV inh	TbPYK inhibitor	Sm TGR inh
COC(=O)c1cc(CSc2nnc(NC3CCCCC3)s2)oc1C	-17%	?	-22%	45µM*
Cc1ccc(-n2c3c(c(=O)[nH]c2=O)C(NC(=O)C(C)(C)C)(C(F)(F)F)C(=O)N3)cc1 (centres undefined)	/	6%	1%	2%
COc1ccc2ccccc2c1C(=O)/C=C\c1ccoc1	-20%	0%	4%	22µM*
COc1ccccc1N1CCN(c2ncnc3c2cnn3-c2cccc(Cl)c2)CC1	/	?	2%	7%
CCc1ccc(C(=O)c2cn(CC(=O)NCCc3ccc(OC)c(OC)c3)c3nc(C)ccc3c2=O)cc1	/	-7%	4%	0%
O=C(CCc1c[nH]c2ccccc12)N1CCC(n2c(C3CCCO3)nc3cc(C(F)(F)F)ccc32)CC1 (centres undefined)	/	-6%	/	/
CCc1nnc(NS(=O)(=O)c2ccc(NC(=O)c3ccc(Br)cc3)cc2)s1	8%	15%	-1%	-6%
CC(=O)c1cc(NC(=O)c2cccc(C(F)(F)F)c2)c(=O)oc1/C=C/N(C)C	-3%	-18%	1%	5%
COc1ccccc1CNC(=O)CCC1N=C2c3ccccc3N=C(SCC(=O)NCCc3ccc(OC)c(OC)c3)N2C1=O (centres undefined)	/	0%	-6%	-13%
C=CCn1c(Cc2ccccc2)nc2c(cnn2-c2ccccc2)c1=O	16%	28µM*	-3%	-9%
COCCn1c(C)cc(O)c(C(c2ccc(F)cc2)N2CCC(C)CC2)c1=O (centres undefined)	/	-7%	-12%	10µM*
CCCCCS(=O)(=O)c1oc(-c2cccs2)nc1S(=O)(=O)c1ccc(C)cc1	/	28µM*	-8%	2.8µM*
COc1ccc(NC(=O)COC(=O)c2c3c(nc4ccccc24)CCCC3)cc1	13%	22µM*	-4%	-2%
COc1cccc2c1Oc1ncccc1N(C(=O)CCC(=O)NC(C)C)C2	/	-12%	2%	-1%
Cc1cc(-c2ccnc(-n3ncc(C(=O)NCC(C)(C)N4CCOCC4)c3C)n2)c(C)s1	/	12%	/	/
CC(C)(C)c1ccc(C(=O)Nc2ccc(C(=O)OCc3cc(=O)n4ccsc4n3)cc2)cc1	/	14µM*	4%	-4%
COC(=O)c1ccc(COc2ccc3c(c2)CCC3)o1	-5%	25%	-3%	42%
Cc1ccccc1NC(=O)CSC1=Nc2ccccc2C2=NC(Cc3ccccc3)C(=O)N12 (centres undefined)	/	-10%	-14%	5%
Cc1ccc(NC(=O)c2ccc(Nc3c([N+](=O)[O-])cc([N+](=O)[O-])cc3[N+](=O)[O-])cc2)cc1	0%	13µM*	3%	9%
COc1cc(CN2CCC(C(=O)NC3CCCC3)CC2)cc(OC)c1O	-1%	0%	7%	8.9µM*
CCOc1ccc(C(c2c(O)nc(SC)n(C)c2=O)c2c(O)nc(SC)n(C)c2=O)cc1	4%	-16%	?	16µM*
Cc1cc(C)nc(/N=C(\N)Nc2ccc(OCCC(C)C)cc2)n1	-2%	8.9µM*	-8%	55%
CC(=O)N1CCCc2cc(S(=O)(=O)N(C)CC(=O)Nc3ccc(Cl)cc3C)ccc21	/	?	0%	-3%
O=C(NC1=NCCS1)C1COc2ccccc2O1 (centres undefined)	-2%	10µM*	-20%	-1%
O=[N+]([O-])c1ccc(COc2ccc(-c3[nH]ncc3-c3ccc(Cl)cc3)c(O)c2)cc1	-18%	32µM*	-2%	-2%
SMILES	RE007 growth inh	FMDV inh	TbPYK inhibitor	Sm TGR inh
CN(Cc1ccccc1)C(=O)c1ccc2c(c1)N(Cc1ccc(Cl)cc1)C(=O)c1ccccc1S2=O (centres undefined)	/	0%	-4%	-2%
Cc1cccc(N2CCN(C(=O)C3CCN(S(=O)(=O)c4ccc5c(c4)oc(=O)n5C)CC3)CC2)c1C	/	-5%	-7%	-4%
CC1(OC(=O)C2CCCC2)C(=O)C=C2C=C3CCCCN3C=C2C1=O (centres undefined)	6%	0%	4%	-32%
Cc1ccccc1-c1nc(CS(=O)(=O)CC(=O)N(C)C2CCCCC2)c(C)o1	15%	?	-9%	8.9µM*
OCCC1CN(Cc2nc3c(s2)CCCC3)CCN1Cc1ccccc1 (centres undefined)	0%	-12%	8%	35µM*
Cc1cc(-c2cc(F)cc3c2OC(CNC(=O)CCn2cncn2)C3)ccc1F (centres undefined)	/	-7%	/	/
CCn1cc(C(=O)NCc2ccncc2)c(=O)c2cc(F)c(N3CCN(C(=O)c4ccco4)CC3)cc21	3%	?	-6%	?
CC(C)(C)n1nnnc1C(c1ccccc1)N1CCc2ccccc2C1 (centres undefined)	12%	-23%	-13%	35µM*
COc1ccc(-c2nc(CSCC(=O)N3CCN(c4cccc(C)c4)C(C)C3)c(C)o2)cc1OC (centres undefined)	-11%	?	-8%	45µM*
O=C(/C=C/c1ccc(Br)o1)NC(c1ccccc1)c1ccccc1	14%	-10%	-22%	45µM*
COc1ccc(CNc2ncnc3c2c(-c2ccccc2)cn3-c2cccc(C)c2)cc1	/	-27%	-4%	0%
COc1ccc(NC(=O)c2oc3ccccc3c2NC(=O)Cc2coc3ccc(C)cc23)cc1	/	9%	-1%	2%
CCn1c(=O)cc(SCC(=O)Nc2cc(OC)c(OC)c(OC)c2)c2ccccc21	15%	?	-17%	-3%
COCc1ccc(CN2CCOc3c(cc(-c4cc(C)c5cccc(OC)c5n4)cc3OC)C2)o1	/	-11%	/	/
CCN(CC)CCCNC(=O)/C=C/C(=O)O	10%	3%	10%	2.5µM*
Cc1cccc(CN2CCc3c(OCC(=O)N4CCCc5ccccc54)cccc3C2=O)c1	8%	?	-11%	-13%
CC/C(=N\Nc1ccnc2cc(Cl)ccc12)c1ccc(O)cc1	3%	-3%	3%	50µM*
CCc1c(C)[nH]c2ccc(OC)cc2c1=S	-12%	-4%	2µM*	-33%
Cc1cccc(CNC(=O)c2cnn(-c3ncc4c(n3)-c3ccccc3CC4)c2C2CC2)n1	/	4%	/	/
CN(C)c1ccc(-[n+]2c(-c3ccccc3)cc(-c3ccccc3)cc2-c2ccccc2)cc1	-2%	32µM*	-1%	/
COc1cccc(/C=N/Nc2ccc(C(=O)O)cc2)c1O	?	3.5µM*	?	-1%
Cc1cc(C)c(NC(=O)CSc2nnc(-c3ccncc3)n2Cc2ccco2)c(Cl)c1	7%	1%	-2%	22µM*
COCCNC(=O)/C(C#N)=C/c1cccc(/C=C(\C#N)C(=O)NCCOC)c1	-1%	14µM*	-2%	-19%
CCc1nnc(NS(=O)(=O)c2ccc(NC(=S)NC(=O)c3cccnc3)cc2)s1	6%	0%	-4%	18µM*
COC(=O)[C@]1(Cc2ccccc2)N[C@H](c2ccc(-c3cccc(Cl)c3)c(OC)c2)[C@@H]2C(=O)N(C)C(=O)[C@@H]21	-11%	-27%	-3%	/
NCC(O)c1cc(O)c(O)cc1F (centres undefined)	0%[18.4 µM]	-2%	-5%	45µM*
